Experimental data taken from PubChem BioAssay (NCI).
The panel holds about 83,000 compounds, 20% with a hit somewhere; the sample as a whole holds those more often.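 Plates (96-well) were seeded with cells, treated with compound at one concentration, and incubated for 48 hours before percent growth was determined.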 Unmarked numbers belong to inactive results. Active and inactive are the calls of the source. Rule for the calls: active = growth percent below 10; inactive = the rest.

Legend:
Assay in all cases: NCI-60 one-dose screen, 48 h (100 = growth as untreated, 0 = no growth, -100 = all killed)
SK-MEL-2 melanoma = details: 10 µM unless noted
EKVX NSCLC = details: 10 µM unless noted
SN12C renal = details: 10 µM unless noted
UO-31 renal = details: 10 µM unless noted
TK-10 renal = details: 10 µM unless noted
ACHN renal = details: 10 µM unless noted
CAKI-1 renal = details: 10 µM unless noted
A498 renal = details: 10 µM unless noted
CCRF-CEM leukemia = details: 10 µM unless noted
MOLT-4 leukemia = details: 10 µM unless noted
SR leukemia = details: 10 µM unless noted
RPMI-8226 leukemia = details: 10 µM unless noted
OVCAR-8 ovarian = details: 10 µM unless noted
OVCAR-5 ovarian = details: 10 µM unless noted
OVCAR-4 ovarian = details: 10 µM
SK-OV-3 ovarian = details: 10 µM unless noted
IGROV1 ovarian = details: 10 µM unless noted
OVCAR-3 ovarian = details: 10 µM unless noted
HS 578T breast = details: 10 µM unless noted
NCI/ADR-RES ovarian = details: 10 µM unless noted

## CC(C)[C@H]1COC(=O)N1[C@@H]1C(=O)N([C@@H](CCC(=O)N2CCN(C3CCCC3)CC2)C(=O)N[C@@H]2CCCc3ccccc32)[C@@H]1/C=C/c1cccc(Cl)c1
SK-MEL-2 melanoma
  growth: 60%
EKVX NSCLC
  growth: 58.8%
SN12C renal
  growth: 59.6%
UO-31 renal
  growth: 43.5%
TK-10 renal
  growth: 54.2%
ACHN renal
  growth: 57.8%
CAKI-1 renal
  growth: 59.3%
A498 renal
  growth: 27.9%
CCRF-CEM leukemia
  growth: 42%
MOLT-4 leukemia
  growth: 24.1%
SR leukemia
  growth: 19.2%
RPMI-8226 leukemia
  growth: 22.2%
OVCAR-8 ovarian
  growth: 74.5%
OVCAR-5 ovarian
  growth: 105%
OVCAR-4 ovarian
  growth: 68.3%
SK-OV-3 ovarian
  growth: 88.1%
IGROV1 ovarian
  growth: 48.4%
OVCAR-3 ovarian
  growth: 69%
HS 578T breast
  growth: 64.3%
NCI/ADR-RES ovarian
  growth: 64.1%

## O=C1/C(=C/c2cccc(OCc3ccccc3)c2)Oc2cc(OCCN3CCCCC3)ccc21
SK-MEL-2 melanoma
  growth: 134%
EKVX NSCLC
  growth: 87.6%
SN12C renal
  growth: 81.9%
UO-31 renal
  growth: 65.1%
TK-10 renal
  growth: 118%
ACHN renal
  growth: 97.6%
CAKI-1 renal
  growth: 84.4%
A498 renal
  growth: 81.7%
CCRF-CEM leukemia
  growth: 53.8%
MOLT-4 leukemia
  growth: 82.4%
SR leukemia
  growth: -20.5% (active)
RPMI-8226 leukemia
  growth: 20.8%
OVCAR-8 ovarian
  growth: 92%
OVCAR-5 ovarian
  growth: 81.4%
OVCAR-4 ovarian
  growth: 86.2%
SK-OV-3 ovarian
  growth: 121%
IGROV1 ovarian
  growth: 71.5%
OVCAR-3 ovarian
  growth: 86.3%
NCI/ADR-RES ovarian
  growth: 82.7%

## COc1ccc2c(c1)C(C)Cc1c(ncnc1-n1cnc3ccccc31)N2C (stereo not drawn)
SK-MEL-2 melanoma
  growth: 44%
EKVX NSCLC
  growth: 40.4%
SN12C renal
  growth: 24.5%
UO-31 renal
  growth: 46.9%
TK-10 renal
  growth: 63.7%
ACHN renal
  growth: 50.1%
CAKI-1 renal
  growth: 27.6%
A498 renal
  growth: -0.234% (active)
CCRF-CEM leukemia
  growth: 9.22% (active)
MOLT-4 leukemia
  growth: 17.8%
SR leukemia
  growth: 11.8%
RPMI-8226 leukemia
  growth: 26.5%
OVCAR-8 ovarian
  growth: 17.8%
OVCAR-5 ovarian
  growth: 48.7%
OVCAR-4 ovarian
  growth: 70%
SK-OV-3 ovarian
  growth: 14.5%
IGROV1 ovarian
  growth: 50.7%
OVCAR-3 ovarian
  growth: 6% (active)
NCI/ADR-RES ovarian
  growth: 11.3%

## COc1ccc(/C=C/C(=C/c2c(O)[nH]c3cc(Br)ccc23)N=O)cc1
SK-MEL-2 melanoma
  growth: 140%
EKVX NSCLC
  growth: 108%
SN12C renal
  growth: 102%
UO-31 renal
  growth: 88.5%
TK-10 renal
  growth: 148%
ACHN renal
  growth: 110%
CAKI-1 renal
  growth: 93.1%
A498 renal
  growth: 93.6%
CCRF-CEM leukemia
  growth: 104%
MOLT-4 leukemia
  growth: 104%
SR leukemia
  growth: 70.2%
RPMI-8226 leukemia
  growth: 123%
OVCAR-8 ovarian
  growth: 104%
OVCAR-5 ovarian
  growth: 110%
OVCAR-4 ovarian
  growth: 101%
SK-OV-3 ovarian
  growth: 114%
IGROV1 ovarian
  growth: 103%
OVCAR-3 ovarian
  growth: 114%
NCI/ADR-RES ovarian
  growth: 111%

## Cn1cc(-c2noc(-c3cn(C)c4ncc(F)cc34)n2)c2cc(Cl)ccc21
SK-MEL-2 melanoma
  growth: 101%
EKVX NSCLC
  growth: 47.1%
SN12C renal
  growth: 40.8%
UO-31 renal
  growth: 53.3%
TK-10 renal
  growth: 28%
ACHN renal
  growth: 10.2%
CAKI-1 renal
  growth: 43.2%
A498 renal
  growth: 69.2%
CCRF-CEM leukemia
  growth: 99.7%
MOLT-4 leukemia
  growth: 78.2%
SR leukemia
  growth: 34.5%
RPMI-8226 leukemia
  growth: 67%
OVCAR-8 ovarian
  growth: 48.7%
OVCAR-5 ovarian
  growth: 61.9%
OVCAR-4 ovarian
  growth: -50.6% (active)
SK-OV-3 ovarian
  growth: 87.8%
IGROV1 ovarian
  growth: 51.7%
OVCAR-3 ovarian
  growth: 19.7%
NCI/ADR-RES ovarian
  growth: 67.9%

## O=C(O)CSCc1nnc2n(Cc3ccccc3)c(=O)c3c4c(sc3n12)CCCC4
SK-MEL-2 melanoma
  growth: 79.3%
EKVX NSCLC
  growth: 93.2%
SN12C renal
  growth: 96%
UO-31 renal
  growth: 90.2%
TK-10 renal
  growth: 127%
ACHN renal
  growth: 89.3%
CAKI-1 renal
  growth: 99.2%
A498 renal
  growth: 112%
CCRF-CEM leukemia
  growth: 81%
MOLT-4 leukemia
  growth: 71.8%
SR leukemia
  growth: 75.6%
RPMI-8226 leukemia
  growth: 76.9%
OVCAR-8 ovarian
  growth: 92.6%
OVCAR-5 ovarian
  growth: 94.1%
OVCAR-4 ovarian
  growth: 95.6%
SK-OV-3 ovarian
  growth: 106%
OVCAR-3 ovarian
  growth: 107%
HS 578T breast
  growth: 99.1%
NCI/ADR-RES ovarian
  growth: 96.6%

## N#C/C(=C(/O)CCCO)c1nc2ccccc2c(=O)[nH]1
SK-MEL-2 melanoma
  growth: 87.7%
EKVX NSCLC
  growth: 108%
SN12C renal
  growth: 100%
UO-31 renal
  growth: 106%
TK-10 renal
  growth: 110%
ACHN renal
  growth: 106%
CAKI-1 renal
  growth: 149%
A498 renal
  growth: 124%
CCRF-CEM leukemia
  growth: 97.8%
MOLT-4 leukemia
  growth: 105%
SR leukemia
  growth: 90.9%
RPMI-8226 leukemia
  growth: 91.1%
OVCAR-8 ovarian
  growth: 107%
OVCAR-5 ovarian
  growth: 92.5%
OVCAR-4 ovarian
  growth: 104%
SK-OV-3 ovarian
  growth: 105%
IGROV1 ovarian
  growth: 109%
HS 578T breast
  growth: 102%
NCI/ADR-RES ovarian
  growth: 95%

## Nc1nnc(CSc2nnc3n(Cc4ccccc4)c(=O)c4c5c(sc4n23)CCCC5)s1
SK-MEL-2 melanoma
  growth: 109%
EKVX NSCLC
  growth: 93.2%
SN12C renal
  growth: 91.9%
UO-31 renal
  growth: 84.6%
TK-10 renal
  growth: 113%
ACHN renal
  growth: 94.9%
CAKI-1 renal
  growth: 10%
A498 renal
  growth: 103%
CCRF-CEM leukemia
  growth: 69.1%
MOLT-4 leukemia
  growth: 71.1%
SR leukemia
  growth: 84%
RPMI-8226 leukemia
  growth: 65.4%
OVCAR-8 ovarian
  growth: 98.7%
OVCAR-5 ovarian
  growth: 103%
OVCAR-4 ovarian
  growth: 98.8%
SK-OV-3 ovarian
  growth: 42.7%
OVCAR-3 ovarian
  growth: 92.3%
HS 578T breast
  growth: 106%
NCI/ADR-RES ovarian
  growth: 94.4%

## O=C(NCc1ccccc1)C(Cl)Cl
SK-MEL-2 melanoma
  growth: 96.2%
EKVX NSCLC
  growth: 95.4%
SN12C renal
  growth: 104%
UO-31 renal
  growth: 91.5%
TK-10 renal
  growth: 90.2%
ACHN renal
  growth: 104%
CAKI-1 renal
  growth: 96.5%
A498 renal
  growth: 94.4%
CCRF-CEM leukemia
  growth: 103%
MOLT-4 leukemia
  growth: 101%
SR leukemia
  growth: 95.1%
RPMI-8226 leukemia
  growth: 101%
OVCAR-8 ovarian
  growth: 101%
OVCAR-5 ovarian
  growth: 91.7%
OVCAR-4 ovarian
  growth: 102%
SK-OV-3 ovarian
  growth: 101%
IGROV1 ovarian
  growth: 101%
HS 578T breast
  growth: 105%
NCI/ADR-RES ovarian
  growth: 104%

## CCN(CC)CCSC(=O)C(O)(c1ccccc1)C1CCCC1 (stereo not drawn)
SK-MEL-2 melanoma
  growth: 106%
EKVX NSCLC
  growth: 120%
SN12C renal
  growth: 99.8%
UO-31 renal
  growth: 78.1%
TK-10 renal
  growth: 120%
ACHN renal
  growth: 105%
CAKI-1 renal
  growth: 92%
A498 renal
  growth: 95.7%
CCRF-CEM leukemia
  growth: 118%
MOLT-4 leukemia
  growth: 91.3%
SR leukemia
  growth: 96.7%
RPMI-8226 leukemia
  growth: 109%
OVCAR-8 ovarian
  growth: 97.8%
OVCAR-5 ovarian
  growth: 94.6%
OVCAR-4 ovarian
  growth: 119%
SK-OV-3 ovarian
  growth: 113%
OVCAR-3 ovarian
  growth: 121%
HS 578T breast
  growth: 110%
NCI/ADR-RES ovarian
  growth: 84.5%

## CN(C)C(=S)Sc1ccc([N+](=O)[O-])cc1[N+](=O)[O-]
SK-MEL-2 melanoma
  growth: 57.8%
EKVX NSCLC
  growth: 82.4%
SN12C renal
  growth: 41.8%
UO-31 renal
  growth: 16.7%
TK-10 renal
  growth: 67.8%
ACHN renal
  growth: -44.4% (active)
CAKI-1 renal
  growth: 4.43% (active)
A498 renal
  growth: 80.5%
CCRF-CEM leukemia
  growth: 4.55% (active)
MOLT-4 leukemia
  growth: 0.177% (active)
SR leukemia
  growth: 7.64% (active)
RPMI-8226 leukemia
  growth: 27.7%
OVCAR-8 ovarian
  growth: 18.7%
OVCAR-5 ovarian
  growth: 72.9%
OVCAR-4 ovarian
  growth: 20.8%
SK-OV-3 ovarian
  growth: 93.1%
IGROV1 ovarian
  growth: 1.54% (active)
OVCAR-3 ovarian
  growth: 1.07% (active)
NCI/ADR-RES ovarian
  growth: 40.8%

## C=C1C(=O)O[C@H]2[C@H]1CC/C(COC(=O)NCc1ccc(Cn3c(=O)sn(-c4ccc(Cl)cc4)c3=O)cc1)=C\CC[C@@]1(C)O[C@@H]21
SK-MEL-2 melanoma
  growth: 88.2%
EKVX NSCLC
  growth: 99.6%
SN12C renal
  growth: 70.4%
UO-31 renal
  growth: 57.7%
TK-10 renal
  growth: 45%
ACHN renal
  growth: 65.5%
CAKI-1 renal
  growth: 61%
A498 renal
  growth: 107%
CCRF-CEM leukemia
  growth: 0.529% (active)
MOLT-4 leukemia
  growth: 23.2%
SR leukemia
  growth: 72.3%
RPMI-8226 leukemia
  growth: 4.32% (active)
OVCAR-8 ovarian
  growth: 84%
OVCAR-5 ovarian
  growth: 93.2%
OVCAR-4 ovarian
  growth: 54.2%
SK-OV-3 ovarian
  growth: 107%
IGROV1 ovarian
  growth: 54.4%
HS 578T breast
  growth: 106%
NCI/ADR-RES ovarian
  growth: 102%

## CCN=C1C=CC(=C(c2ccc(N(CC)CC)cc2)c2ccc(N(CC)CC)cc2)c2ccccc21
SK-MEL-2 melanoma
  growth: -76.3% (active)
EKVX NSCLC
  growth: -40% (active)
SN12C renal
  growth: -34.2% (active)
UO-31 renal
  growth: -65.4% (active)
TK-10 renal
  growth: -51.9% (active)
ACHN renal
  growth: -94.9% (active)
CAKI-1 renal
  growth: -86.3% (active)
A498 renal
  growth: -89.3% (active)
CCRF-CEM leukemia
  growth: 1.05% (active)
MOLT-4 leukemia
  growth: -25.7% (active)
SR leukemia
  growth: -7.85% (active)
RPMI-8226 leukemia
  growth: -39.8% (active)
OVCAR-8 ovarian
  growth: -52.7% (active)
OVCAR-5 ovarian
  growth: -40.1% (active)
OVCAR-4 ovarian
  growth: -18.4% (active)
SK-OV-3 ovarian
  growth: -70.2% (active)
IGROV1 ovarian
  growth: -56.7% (active)
HS 578T breast
  growth: -20.1% (active)
NCI/ADR-RES ovarian
  growth: -16.3% (active)
